This passage reports composite z-score and z-score results from PubChem BioAssay.

The structures appear in SMILES notation. Active and inactive are the calls of the source.

In assay [1] the test system is PRMT1 (protein arginine N-methyltransferase 1). The experiment in a line: small molecules binding arginine methyltransferase PRMT1 – biochemical, small-molecule microarray, 635 nm fluorescence, primary screen (AID 1088).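 Note: binding of Prmt1 protein to compounds spotted on small-molecule microarray slides.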 Particulars: higher = more signal.
Assay [2] in a line: growth effects on S. cerevisiae YJM789 – YJM789 clinical isolate, OD600, 24 h, basal, primary screen (AID 1089).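 Note: growth of clinical yeast isolate S. cerevisiae YJM 789 seeded 1000 cells per well; test concentration not given here.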 The following applies: higher = more signal, called active from +8 up or from −8 down.
Assay [3] is described as follows: S. pombe growth modifiers, basal conditions – strain 972, OD600, 24 h, no modulator, primary screen (AID 1090).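 Note: basal condition with compound alone and no growth modifier present; test concentration not given here.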 The following applies: S. pombe 972 growth, higher = more signal, called active from +8 up or from −8 down.
Assay [4] is described as follows: budding yeast growth modifiers under rapamycin – strain BY4716, OD600, 96 h, primary screen (AID 1091). Note: test concentration not given here. The following applies: S. cerevisiae BY4716 + rapamycin, higher = more signal, called active from +8 up or from −8 down.
The target of assay [5] is Torsin-1A-interacting protein 2 (Homo sapiens) (UniProt Q8NFQ8). The experiment in a line: small molecules binding lysate-expressed LULL1 – cell lysate, human LULL1 lysate, 635/667 nm fluorescence, primary screen (AID 1092).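 Note: probe is lysate of COS7 cells overexpressing human LULL1; score merges per-feature 667 nm fluorescence with signal-to-noise.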 The following applies: small-molecule microarray, hLULL1 lysate binding, 635 nm fluorescence; higher = more signal.
Chain of Torsin-1A-interacting protein 2 (Homo sapiens) (Q8NFQ8 whole entry, looked up): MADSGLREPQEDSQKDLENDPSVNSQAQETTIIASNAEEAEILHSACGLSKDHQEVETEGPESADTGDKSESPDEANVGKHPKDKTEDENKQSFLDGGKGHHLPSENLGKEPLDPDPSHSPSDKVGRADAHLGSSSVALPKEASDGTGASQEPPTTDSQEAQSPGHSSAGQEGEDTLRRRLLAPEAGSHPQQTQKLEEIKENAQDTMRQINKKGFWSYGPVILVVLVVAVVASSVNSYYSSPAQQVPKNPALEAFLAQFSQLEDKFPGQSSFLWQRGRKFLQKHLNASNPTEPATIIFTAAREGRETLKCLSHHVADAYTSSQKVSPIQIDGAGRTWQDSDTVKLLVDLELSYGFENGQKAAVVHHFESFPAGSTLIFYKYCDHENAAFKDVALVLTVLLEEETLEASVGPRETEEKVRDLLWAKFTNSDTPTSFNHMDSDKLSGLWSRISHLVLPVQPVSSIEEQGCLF
Assay [6] in a line: optical density change of DRC41 E. coli – strain DRC41, OD650, 24 h, E. coli filamentation project, primary screen (AID 1093).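 Note: MC1000 strain lacking acrAB efflux and sulA so SOS filamentation is blocked; test concentration not given here.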 The following applies: E. coli DRC41 growth, higher = more signal, called active from +8 up or from −8 down.
The nature of assay [7]: probe aLefty2 binding to arrayed compounds – biochemical, biotinylated probe, 635/667 nm fluorescence, primary screen (AID 1094).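 Note: score merges spot fluorescence near 667 nm with spot signal-to-noise ratio.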 The following applies: small-molecule microarray, higher = more signal.
Assay [8] relates to Noggin (protein binding on small-molecule microarray). As to the kind of experiment: small molecules binding Noggin protein – biochemical, 635/667 nm fluorescence, primary screen (AID 1095).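 Note: score merges 667 nm feature fluorescence with signal to noise over triplicate slides.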 Particulars: 635 nm fluorescence, higher = more signal.
Assay [9] concerns the target Neurogenic locus notch homolog protein 3 (Homo sapiens) (UniProt Q9UM47). As to the kind of experiment: small molecules binding NOTCH3 protein – biochemical, 635/667 nm fluorescence, primary screen (AID 1096). Particulars: small-molecule microarray, 635 nm fluorescence, higher = more signal.
A short description of assay [10]: probe aEGFR binding to arrayed compounds – biochemical, biotinylated probe, 635/667 nm fluorescence, primary screen (AID 1097).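 Note: probe is a biotinylated anti-EGFR antibody binding compounds printed on slides; score combines fluorescence near 667 nm and signal to noise of each spot.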 The following applies: small-molecule microarray, higher = more signal.
The subject of assay [11] is Plasmodium falciparum Sir2 (PF13_0152, Sir2A). The experiment in a line: Plasmodium falciparum Sir2A binding compounds – biochemical, small-molecule microarray, 635 nm fluorescence, primary screen (AID 1098).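 Note: score merges spot fluorescence intensity with its signal-to-noise ratio.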 Particulars: fluorescence 635 nm, higher = more signal.
Assay [12] in a line: probe aDKK1 binding to arrayed compounds – biochemical, biotinylated probe, 635/667 nm fluorescence, primary screen (AID 1099).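 Note: score merges 667nm spot fluorescence with signal to noise across triplicate slides; reference of the scale not given here.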 Particulars: small-molecule microarray, higher = more signal.
Assay [13] is described as follows: probe aCHRDL2 binding to arrayed compounds – biochemical, biotinylated probe, 635/667 nm fluorescence, primary screen (AID 1100). The following applies: small-molecule microarray, higher = more signal.
The nature of assay [14]: change in splice reporter luminescence, either direction, cell-based, HEK293, spliceosome inhibition project, primary screen (AID 1101).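 Note: HEK293 cells carrying a splicing-competent luciferase reporter gene; test concentration not given here.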 The following applies: HEK293 splicing luciferase reporter, 24 h, higher = more signal, called active from +8 up or from −8 down. (In a reporter assay the amount or activity of a reporter protein is the signal.)
Assay [15] deals with Fibroblast growth factor 10 (Homo sapiens) (UniProt O15520). The experiment in a line: compounds binding fibroblast growth factor 10 – biochemical, small-molecule microarray, 635 nm fluorescence, primary screen (AID 1102). The following applies: FGF10 binding, fluorescence 635 nm, higher = more signal.
Chain of Fibroblast growth factor 10 (Homo sapiens) (O15520 whole entry, looked up): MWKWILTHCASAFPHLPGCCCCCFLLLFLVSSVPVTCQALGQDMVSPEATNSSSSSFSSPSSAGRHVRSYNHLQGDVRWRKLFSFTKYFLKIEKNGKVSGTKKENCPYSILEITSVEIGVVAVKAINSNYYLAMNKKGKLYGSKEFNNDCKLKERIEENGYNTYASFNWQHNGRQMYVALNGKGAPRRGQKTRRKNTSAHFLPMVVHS
Assay [16] concerns glycogen synthase kinase-3 (GSK3A per assay name; protocol says GSK3B). The experiment in a line: compounds binding glycogen synthase kinase-3 – biochemical, small-molecule microarray, 635 nm fluorescence, GSK3A, primary screen (AID 1103). Note: the record names both GSK3A and GSK3B. Particulars: fluorescence 635 nm, higher = more signal.
Assay [17] has as its target Epidermal growth factor receptor (Homo sapiens) (UniProt P00533). The experiment in a line: compounds binding epidermal growth factor receptor – biochemical, small-molecule microarray, 635 nm fluorescence, primary screen (AID 1104).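 Note: score merges 667 nm emission intensity with spot signal to noise over triplicate slides.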 The following applies: EGFR binding, higher = more signal.
Assay [18] deals with Follistatin-related protein 3 (Homo sapiens) (UniProt O95633). The experiment in a line: compounds binding follistatin-related protein 3 – biochemical, small-molecule microarray, 635 nm fluorescence, primary screen (AID 1105).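 Note: score merges emission near 667 nm and signal to noise per printed spot across three slides.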 The following applies: FSTL3 binding, higher = more signal.
Chain of Follistatin-related protein 3 (Homo sapiens) (O95633 whole entry, looked up): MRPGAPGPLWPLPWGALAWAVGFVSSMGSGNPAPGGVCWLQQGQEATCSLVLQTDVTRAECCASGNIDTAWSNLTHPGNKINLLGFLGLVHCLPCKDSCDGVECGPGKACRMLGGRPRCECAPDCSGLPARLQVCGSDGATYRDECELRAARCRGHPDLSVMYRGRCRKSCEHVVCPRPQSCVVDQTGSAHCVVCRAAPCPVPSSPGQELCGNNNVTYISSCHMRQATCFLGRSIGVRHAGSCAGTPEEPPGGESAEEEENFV
Assay [19] concerns the target Dickkopf-related protein 1 (Homo sapiens) (UniProt O94907). The experiment in a line: small molecules binding DKK1 protein – biochemical, small-molecule microarray, 635 nm fluorescence scan, primary screen (AID 1106).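 Note: score merges emission near 667 nm with signal to noise over three replicate slides.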 The following applies: higher = more signal.
The test system of assay [20] is Inhibin beta A chain (activin A). The experiment in a line: small molecules binding activin A – biochemical, small-molecule microarray, 635 nm fluorescence scan, primary screen (AID 1107).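 Note: mouse activin A protein probed at 4.33 µg/mL on printed slides; score merges bound-protein fluorescence near 667 nm with spot signal-to-noise.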 Particulars: INHBA, higher = more signal.

Chain of Neurogenic locus notch homolog protein 3 (Homo sapiens) (Q9UM47 whole entry, looked up): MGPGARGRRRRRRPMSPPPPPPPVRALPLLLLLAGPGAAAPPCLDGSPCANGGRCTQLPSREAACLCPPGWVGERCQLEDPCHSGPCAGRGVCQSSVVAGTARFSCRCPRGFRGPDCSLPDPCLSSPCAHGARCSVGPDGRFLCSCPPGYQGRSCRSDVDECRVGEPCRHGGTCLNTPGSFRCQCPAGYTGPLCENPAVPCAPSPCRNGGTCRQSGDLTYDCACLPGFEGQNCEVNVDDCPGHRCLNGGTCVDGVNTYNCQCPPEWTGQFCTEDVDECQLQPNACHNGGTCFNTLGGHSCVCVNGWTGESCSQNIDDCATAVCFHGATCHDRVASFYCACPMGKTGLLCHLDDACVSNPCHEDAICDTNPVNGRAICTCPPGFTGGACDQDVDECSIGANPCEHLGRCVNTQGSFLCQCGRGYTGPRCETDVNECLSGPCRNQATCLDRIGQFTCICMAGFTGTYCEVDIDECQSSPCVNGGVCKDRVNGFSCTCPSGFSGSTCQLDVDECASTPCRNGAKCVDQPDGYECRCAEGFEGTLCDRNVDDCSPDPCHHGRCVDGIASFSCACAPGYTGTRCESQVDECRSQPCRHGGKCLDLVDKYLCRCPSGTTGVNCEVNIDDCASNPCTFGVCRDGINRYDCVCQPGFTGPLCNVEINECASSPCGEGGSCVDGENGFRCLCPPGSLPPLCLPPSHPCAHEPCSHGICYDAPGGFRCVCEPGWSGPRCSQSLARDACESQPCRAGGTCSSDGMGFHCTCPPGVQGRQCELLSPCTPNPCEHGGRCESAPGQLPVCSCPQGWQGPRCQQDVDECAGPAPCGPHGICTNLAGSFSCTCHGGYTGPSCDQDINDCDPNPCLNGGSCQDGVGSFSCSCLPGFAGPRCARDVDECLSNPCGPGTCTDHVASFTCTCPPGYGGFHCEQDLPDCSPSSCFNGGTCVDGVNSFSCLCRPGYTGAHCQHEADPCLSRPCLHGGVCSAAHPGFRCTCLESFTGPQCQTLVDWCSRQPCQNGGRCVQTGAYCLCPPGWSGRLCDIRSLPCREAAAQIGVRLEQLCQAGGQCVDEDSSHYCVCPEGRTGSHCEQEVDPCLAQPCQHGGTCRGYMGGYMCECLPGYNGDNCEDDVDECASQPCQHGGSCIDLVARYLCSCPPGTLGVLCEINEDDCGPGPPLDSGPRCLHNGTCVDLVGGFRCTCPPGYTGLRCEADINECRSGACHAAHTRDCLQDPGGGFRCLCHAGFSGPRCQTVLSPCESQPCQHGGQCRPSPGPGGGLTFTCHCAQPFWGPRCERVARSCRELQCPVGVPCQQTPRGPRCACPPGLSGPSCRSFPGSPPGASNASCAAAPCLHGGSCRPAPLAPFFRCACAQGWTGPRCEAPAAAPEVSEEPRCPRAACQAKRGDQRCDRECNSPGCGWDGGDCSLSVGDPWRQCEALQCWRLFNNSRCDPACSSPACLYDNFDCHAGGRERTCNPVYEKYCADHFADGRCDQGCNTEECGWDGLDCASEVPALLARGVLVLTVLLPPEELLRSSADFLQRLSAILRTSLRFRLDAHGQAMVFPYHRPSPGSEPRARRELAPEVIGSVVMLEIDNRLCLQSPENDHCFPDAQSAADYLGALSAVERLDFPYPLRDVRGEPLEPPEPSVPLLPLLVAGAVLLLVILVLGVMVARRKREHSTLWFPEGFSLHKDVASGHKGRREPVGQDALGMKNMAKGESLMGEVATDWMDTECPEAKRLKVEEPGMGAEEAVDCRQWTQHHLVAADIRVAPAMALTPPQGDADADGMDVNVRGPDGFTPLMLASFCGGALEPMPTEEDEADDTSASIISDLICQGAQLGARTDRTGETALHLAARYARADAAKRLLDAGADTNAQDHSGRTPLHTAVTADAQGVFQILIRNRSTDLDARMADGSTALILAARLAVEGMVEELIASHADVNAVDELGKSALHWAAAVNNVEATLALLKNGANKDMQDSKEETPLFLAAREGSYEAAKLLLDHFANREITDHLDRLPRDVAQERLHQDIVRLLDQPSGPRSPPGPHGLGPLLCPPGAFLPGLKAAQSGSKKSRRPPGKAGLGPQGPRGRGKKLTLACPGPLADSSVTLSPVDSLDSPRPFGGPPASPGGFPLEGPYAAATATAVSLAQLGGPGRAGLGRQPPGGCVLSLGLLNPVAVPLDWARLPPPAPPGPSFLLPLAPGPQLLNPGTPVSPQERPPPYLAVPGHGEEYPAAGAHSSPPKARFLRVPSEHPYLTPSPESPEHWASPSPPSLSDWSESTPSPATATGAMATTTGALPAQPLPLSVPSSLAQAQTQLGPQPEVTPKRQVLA
Chain of Epidermal growth factor receptor (Homo sapiens) (P00533 whole entry, looked up): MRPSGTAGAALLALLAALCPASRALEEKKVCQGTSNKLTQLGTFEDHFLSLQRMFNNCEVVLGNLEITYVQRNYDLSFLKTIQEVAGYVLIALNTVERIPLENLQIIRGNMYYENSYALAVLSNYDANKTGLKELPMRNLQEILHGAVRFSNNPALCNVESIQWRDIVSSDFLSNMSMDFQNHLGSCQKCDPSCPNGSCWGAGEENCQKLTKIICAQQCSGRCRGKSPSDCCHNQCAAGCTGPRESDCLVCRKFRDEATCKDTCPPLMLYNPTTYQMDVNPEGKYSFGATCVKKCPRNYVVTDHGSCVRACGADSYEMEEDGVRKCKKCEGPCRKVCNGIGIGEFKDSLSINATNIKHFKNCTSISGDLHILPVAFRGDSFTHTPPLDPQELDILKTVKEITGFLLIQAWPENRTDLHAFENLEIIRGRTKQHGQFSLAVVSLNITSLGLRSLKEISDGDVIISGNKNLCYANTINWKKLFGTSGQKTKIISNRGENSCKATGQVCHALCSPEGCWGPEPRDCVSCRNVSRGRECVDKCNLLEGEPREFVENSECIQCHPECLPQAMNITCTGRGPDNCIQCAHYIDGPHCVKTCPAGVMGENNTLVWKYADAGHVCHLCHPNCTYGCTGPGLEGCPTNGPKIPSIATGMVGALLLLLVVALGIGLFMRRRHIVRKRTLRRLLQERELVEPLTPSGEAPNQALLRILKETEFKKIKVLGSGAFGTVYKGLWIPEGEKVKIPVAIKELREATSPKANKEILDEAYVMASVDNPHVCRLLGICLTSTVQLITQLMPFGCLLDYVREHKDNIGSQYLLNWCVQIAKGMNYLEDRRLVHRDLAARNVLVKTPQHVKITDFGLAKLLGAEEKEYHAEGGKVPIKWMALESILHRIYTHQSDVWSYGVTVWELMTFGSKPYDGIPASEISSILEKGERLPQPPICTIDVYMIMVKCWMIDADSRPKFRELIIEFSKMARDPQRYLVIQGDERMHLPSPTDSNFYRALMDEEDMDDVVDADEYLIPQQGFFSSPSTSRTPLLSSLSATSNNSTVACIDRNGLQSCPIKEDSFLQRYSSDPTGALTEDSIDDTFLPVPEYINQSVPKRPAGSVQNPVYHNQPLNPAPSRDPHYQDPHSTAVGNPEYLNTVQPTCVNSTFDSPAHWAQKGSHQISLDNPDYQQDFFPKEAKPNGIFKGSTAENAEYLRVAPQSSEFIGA
Chain of Dickkopf-related protein 1 (Homo sapiens) (O94907 whole entry, looked up): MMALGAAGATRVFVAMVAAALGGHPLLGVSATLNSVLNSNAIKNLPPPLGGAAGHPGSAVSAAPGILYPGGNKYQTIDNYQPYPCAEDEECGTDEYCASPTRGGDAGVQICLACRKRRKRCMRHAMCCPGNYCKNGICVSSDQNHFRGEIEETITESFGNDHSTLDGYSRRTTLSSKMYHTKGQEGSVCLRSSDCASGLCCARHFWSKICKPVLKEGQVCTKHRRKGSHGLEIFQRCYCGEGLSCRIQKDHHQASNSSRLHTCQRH

`CC(C)CON=C1[C@H]2CCn3c(=O)n(C)c(=O)n3[C@H]2[C@H](O)[C@@H]2O[C@H]12`: the composite z-score in assay [1] is -0.117; in assay [5], -0.0761; in assay [7], -0.112; in [8], 0.757; in assay [9], 0.861; in assay [10] it was 0.006. Besides, the composite z-score in assay [11] was 0.59; in assay [12], -0.339; in assay [13], -0.507; in [15], 0.401; in [16] it was 0.481; in assay [17], 0.377. In addition, the values for the composite z-score in assay [18], in assay [19] and in [20] were 0.703, 0.708 and 0.283, respectively. For the same molecule, the z-score in [2] is 0.0116 (inactive); in assay [3] it was -0.08 (inactive); in assay [4], -0.6 (inactive); in assay [6] it was 0.253 (inactive); in [14] it was 0.253 (inactive).

Take `OC[C@H]1O[C@H](C#Cc2ccccc2)C=C[C@@H]1O`: the composite z-score in assay [1] was 0.232; in assay [5], 0.233; in [7] it was -0.113; in [8] it was 0.498; in assay [9] it was 0.609; in assay [10], -0.124. Moreover, the composite z-score is 0.721 in assay [11]; -0.301 in [12]; -0.385 in [13]; 0.194 in [15]; 0.356 in assay [16]; 0.506 in [17]. In addition, the composite z-score in assay [18] was 0.546; in [19], 0.546; in assay [20], 0.408. In addition, the z-score was 0.643 (inactive) in assay [2]; -1.33 (inactive) in [3]; -0.98 (inactive) in assay [4]; 0.897 (inactive) in [6]; 0.072 (inactive) in assay [14].

As for `CON=C(C)CCN1CCCc2nc(C)c(C)cc21`, the composite z-score in [1] was 1.43; in assay [5] it was 1.92; in [7], -0.0179; in assay [8], 0.513; in [9], 0.632; in assay [10], 0.0376. For the same molecule, the composite z-score was 0.858 in assay [11]; -0.117 in assay [12]; -0.429 in assay [13]; 0.423 in assay [15]; 0.897 in [16]; 0.695 in assay [17]. For the same molecule, the composite z-score came to 0.68 in assay [18], 0.847 in assay [19] and 0.912 in assay [20]. Moreover, the z-score in [2] was -0.596 (inactive); in assay [3], -0.837 (inactive); in assay [4], 0.0921 (inactive); in [6], 0.0129 (inactive); in assay [14], 0.205 (inactive).

Turning to `CCOC(=O)[C@H](Cc1ccccc1)NC(=O)CCC1CC(OC(=O)NCc2cccc3ccccc23)CC2(CCCC(COC(=O)NCCOc3ccccc3)O2)O1` (stereo not given in full), the composite z-score in assay [1] was 1.57; in [5] it was 3.18; in assay [7], -0.122; in assay [8], 0.734; in [9], 1.12; in [10], -0.0828. The composite z-score was 1.2 in assay [11]; -0.351 in assay [12]; -0.477 in assay [13]; 0.441 in assay [15]; 0.974 in [16]; 0.575 in assay [17]. Also, the results for the composite z-score in assay [18], in assay [19] and in [20] were 0.579, 0.504 and 0.011, respectively. The z-score in assay [2] is -0.851 (inactive); in [3] it was -0.421 (inactive); in [4], -0.792 (inactive); in assay [6] it was -0.325 (inactive); in [14], -1.82 (inactive).

Consider `COc1ccc2c(c1)O[C@@H](c1cccc(C(F)(F)F)c1)[C@H](O)C2=O`, for which the composite z-score in assay [1] is 0.222; in [5], 1.19; in [7] it was -0.261; in [8], 0.614; in assay [9], 0.661; in [10], 0.0251. For the same molecule, the composite z-score in assay [11] was 0.0008; in assay [12] it was -0.14; in assay [13], -0.324; in assay [15], 0.213; in [16], 0.39; in assay [17], 0.349. Besides, the composite z-score in assay [18] stood at 0.416; in assay [19], 0.356; in assay [20], 0.149. In addition, the z-score is -3.42 (inactive) in assay [2]; -6.34 (inactive) in assay [3]; -0.489 (inactive) in assay [4]; 1.2 (inactive) in [6]; -0.912 (inactive) in assay [14].
